We go through ten molecules from PubChem BioAssay (NCATS).

Assay [1] addresses Luciferin 4-monooxygenase (Photinus pyralis) (UniProt P08659). Put plainly: Biochemical firefly luciferase enzyme assay for NPC (AID 624030).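 Also: purified P. pyralis luciferase at 10 nM with luciferin and ATP substrate; nearly all actives have a fitted effect of over 70% in size.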 The gist of the method:
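Purified P. pyralis luciferase at 10 nM in 50 mM Tris Acetate (final), luminescence read within 5 minutes of enzyme addition to compounds. Activity normalised to PTC124 versus DMSO; concentration-response curves classed by r2, magnitude and activity.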

Assay [2] deals with CP215. Description: qHTS profiling for inhibitors of Plasmodium falciparum proliferation (AID 504749). Also: nearly all actives have a fitted effect of over 60% in size. Also: potency is read from the fitted curve at half-maximal effect. The settings on record: P. falciparum in erythrocytes, SYBR Green DNA, 72 h; series mostly up to 28.7 µM. The procedure, abridged: (§1)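 P. falciparum-infected erythrocytes (0.3% parasitemia, 2.5% hematocrit) incubated with compound 72 h at 37 C, 5% CO2. Parasite DNA detected by SYBR Green after lysis, overnight at room temperature; normalised to 0.29 uM artemisinin and DMSO.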
For orientation: Quantitative high-throughput screening tests each substance at several concentrations.

The test system of assay [3] is CP266. The assay is described as above. The settings on record: P. falciparum in erythrocytes, SYBR Green DNA, 72 h; series mostly up to 28.7 µM. The gist of the method: as §1
Assay [4] has as its system CP268. Described as above. The conditions noted are these: P. falciparum in erythrocytes, SYBR Green DNA, 72 h; series mostly up to 28.7 µM. The procedure, abridged: as §1
For assay [5], the system named is CP291. Described as above. The settings on record: P. falciparum in erythrocytes, SYBR Green DNA, 72 h; series mostly up to 28.7 µM. The procedure, abridged: as §1
Assay [6] relates to CP297. The description is as above. The settings on record: P. falciparum in erythrocytes, SYBR Green DNA, 72 h; series mostly up to 28.7 µM. The procedure, abridged:
as §1

For assay [7], the system named is CP305. The assay is described as above. The settings on record: P. falciparum in erythrocytes, SYBR Green DNA, 72 h; series mostly up to 28.7 µM. The gist of the method: as §1
In assay [8] the test system is CP335. The assay is described as above. The settings on record: P. falciparum in erythrocytes, SYBR Green DNA, 72 h; series mostly up to 28.7 µM. The procedure, abridged:
as §1

Assay [9] has as its system DIV17. The assay is described as above. The settings on record: P. falciparum in erythrocytes, SYBR Green DNA, 72 h; series mostly up to 28.7 µM. The procedure, abridged:
as §1

Assay [10] relates to FAB9. Described as above. The conditions noted are these: P. falciparum in erythrocytes, SYBR Green DNA, 72 h; series mostly up to 28.7 µM. The gist of the method:
as §1

Assay [11] has as its system GB4. The assay is described as above. The conditions noted are these: P. falciparum in erythrocytes, SYBR Green DNA, 72 h; series mostly up to 28.7 µM. The gist of the method:
as §1

Assay [12] concerns HB3. Described as above. The settings on record: P. falciparum in erythrocytes, SYBR Green DNA, 72 h; series mostly up to 28.7 µM. The gist of the method: as §1
Assay [13] has as its system ICS. The description is as above. The conditions noted are these: P. falciparum in erythrocytes, SYBR Green DNA, 72 h; series mostly up to 28.7 µM. The procedure, abridged:
as §1

Assay [14] concerns JCK. The description is as above. The settings on record: P. falciparum in erythrocytes, SYBR Green DNA, 72 h; series mostly up to 28.7 µM. The procedure, abridged:
as §1

Assay [15] concerns P93_24. Described as above. The conditions noted are these: P. falciparum in erythrocytes, SYBR Green DNA, 72 h; series mostly up to 28.7 µM. The gist of the method: as §1
In assay [16] the test system is PC26. The assay is described as above. The settings on record: P. falciparum in erythrocytes, SYBR Green DNA, 72 h; series mostly up to 28.7 µM. The procedure, abridged:
as §1

Assay [17] relates to PC49. Described as above. The conditions noted are these: P. falciparum in erythrocytes, SYBR Green DNA, 72 h; series mostly up to 28.7 µM. The procedure, abridged:
as §1

For assay [18], the system named is TAB109. The assay is described as above. The settings on record: P. falciparum in erythrocytes, SYBR Green DNA, 72 h; series mostly up to 28.7 µM. The gist of the method:
as §1

Assay [19] deals with CP260. Described as above. The conditions noted are these: P. falciparum in erythrocytes, SYBR Green DNA, 72 h; series mostly up to 28.7 µM. The gist of the method:
as §1

The test system of assay [20] is DIV14. Described as above. The settings on record: P. falciparum in erythrocytes, SYBR Green DNA, 72 h; series mostly up to 28.7 µM. The gist of the method: as §1

Results filed as inconclusive are left out. Activity calls are given as the source filed them. Calls follow the shape of the dose curve; as a rule, active = well fitted inhibition curve with a large enough effect; inconclusive = small, poorly fitted or top-dose-only effect; inactive = flat fitted curve, though single readings scatter.

Chain of Luciferin 4-monooxygenase (Photinus pyralis) (P08659 whole entry, looked up): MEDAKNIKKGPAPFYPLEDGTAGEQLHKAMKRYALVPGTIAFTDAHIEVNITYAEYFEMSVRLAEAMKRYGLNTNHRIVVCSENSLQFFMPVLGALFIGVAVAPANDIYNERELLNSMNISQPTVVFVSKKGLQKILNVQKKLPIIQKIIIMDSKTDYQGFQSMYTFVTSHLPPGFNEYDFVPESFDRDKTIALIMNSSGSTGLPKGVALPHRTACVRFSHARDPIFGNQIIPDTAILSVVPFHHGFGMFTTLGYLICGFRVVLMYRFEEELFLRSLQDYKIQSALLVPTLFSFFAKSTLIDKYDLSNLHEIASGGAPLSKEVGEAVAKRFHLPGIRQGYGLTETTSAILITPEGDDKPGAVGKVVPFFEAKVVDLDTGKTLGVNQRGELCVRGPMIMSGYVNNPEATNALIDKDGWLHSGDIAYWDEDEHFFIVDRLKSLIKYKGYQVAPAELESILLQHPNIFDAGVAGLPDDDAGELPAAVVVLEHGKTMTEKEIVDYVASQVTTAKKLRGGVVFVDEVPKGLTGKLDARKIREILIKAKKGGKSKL

As to `CCCC(=O)Nc1c(I)cc(I)c(C[C@H](CC)C(=O)O)c1I`, the Potency entry in [1], in assay [2], in assay [3], in [4], in [5] and in [6] was “inactive” each time. Further, the Potency entry in assay [7], in assay [8], in assay [9], in assay [10], in [11] and in assay [12] was “inactive” in each case. Besides, the Potency entry in assay [13], in [14], in [15], in [16], in assay [17] and in assay [18] was “inactive” throughout.
On to `Nc1ncn(C2C[C@H](O)[C@@H](CO)O2)c(=O)n1` (stereo not given in full), for which the Potency entry in [1], in assay [19], in assay [4], in assay [5], in [7] and in assay [8] was “inactive” each time. The Potency entry in assay [20], in assay [9], in assay [10], in assay [11], in assay [12] and in assay [13] was “inactive” each time. The Potency entry in assay [14], in assay [15], in assay [16], in assay [17] and in [18] was “inactive” each time.
Consider `CO/N=C(/C(=O)N[C@@H]1C(=O)N2C(C(=O)O)=C(CSc3nnnn3C)CS[C@H]12)c1csc(N)n1`, for which the Potency result in assay [1], in assay [2], in [19], in [4], in assay [5] and in assay [6] was “inactive” each time. Moreover, the Potency result in assay [7], in assay [8], in [20], in [9], in assay [10] and in assay [11] was “inactive” each time. Further, the Potency entry in assay [12], in assay [13], in [14], in assay [15], in assay [16] and in assay [17] was “inactive” throughout. Also, in assay [18], the Potency result was “inactive”.
Take `CC(CN1CC(=O)NC(=O)C1)N1CC(=O)NC(=O)C1` (stereo not given): the Potency entry in assay [1], in assay [19], in [3], in assay [4], in assay [5] and in assay [6] was “inactive” throughout. For the same molecule, the Potency result in assay [7], in assay [8], in [20], in assay [9], in assay [10] and in assay [11] was “inactive” throughout. Moreover, the Potency entry in assay [12], in [13], in [14], in assay [15], in [16] and in [17] was “inactive” each time. Moreover, in [18], the Potency entry was “inactive”.
Consider `CC[C@@]1(O)CC2CN(CCc3c([nH]c4ccccc34)[C@](C(=O)OC)(c3cc4c(cc3OC)N(C)C3[C@@](O)(C(=O)OC)C(OC(C)=O)[C@]5(CC)C=CCN6CC[C@@]43C65)C2)C1` (stereo not given in full), for which the Potency entry in assay [1] is “inactive”. Besides, the Potency in [2] is 3.38 µM (active); in assay [19], 0.794 µM (active); in assay [6], 2.39 µM (active); in assay [7], 3.79 µM (active); in [8], 1.9 µM (active); in [20] it was 4.26 µM (active). Besides, the Potency was 4.78 µM (active) in [9]; 2.13 µM (active) in [11]; 0.708 µM (active) in assay [13]; 6.31 µM (active) in assay [14]; 3.16 µM (active) in assay [15]; 3.16 µM (active) in [18].
With `C=C(CC[C@@H](C)[C@H]1CCC2[C@]1(C)CC[C@]13C[C@@]14CCC(OC(=O)/C=C/c1ccc(O)c(OC)c1)C(C)(C)[C@@H]4CC[C@@]23C)C(C)C` (stereo not given in full), the Potency result in assay [1], in assay [2], in [19], in assay [3], in [4] and in [5] was “inactive” each time. The Potency result in [6], in assay [7], in assay [8], in [20], in [9] and in assay [10] was “inactive” throughout. The Potency result in assay [11], in assay [12], in assay [13], in [14], in assay [15] and in [16] was “inactive” in each case. Moreover, the Potency entry in assay [17] and in assay [18] was “inactive” each time.
For `C[C@]12C=CC(=O)N[C@@H]1CC[C@@H]1C2CC[C@]2(C)C(C(=O)Nc3cc(C(F)(F)F)ccc3C(F)(F)F)CC[C@@H]12` (stereo not given in full), the Potency result in [1], in [3], in assay [15], in assay [16] and in assay [18] was “inactive” throughout. In addition, the Potency in [19] is 5.01 µM (active); in assay [8], 3.79 µM (active); in assay [13], 3.16 µM (active).
On to `Nc1nc(/C(=C/CC(=O)O)C(=O)NC2C(=O)N3C(C(=O)O)=CCSC23)cs1` (stereo not given), for which the Potency entry in [1], in [2], in [19], in assay [3], in assay [4] and in [5] was “inactive” throughout. Moreover, the Potency entry in [6], in assay [7], in assay [8], in assay [20], in assay [9] and in assay [10] was “inactive” each time. Further, the Potency result in [11], in [13], in assay [14], in assay [15], in assay [16] and in assay [17] was “inactive” throughout. Moreover, the Potency result in [18] was “inactive”.
`CCCCCOC(=O)Nc1nc(=O)n(C2O[C@H](C)[C@@H](O)[C@@H]2O)cc1F` (stereo not given in full): the Potency result in assay [1], in assay [2], in [19], in [3], in assay [4] and in assay [5] was “inactive” throughout. Besides, the Potency result in assay [6], in assay [7], in assay [8], in assay [20], in assay [9] and in [10] was “inactive” throughout. Also, the Potency entry in [11], in assay [12], in assay [13], in assay [14], in assay [15] and in assay [16] was “inactive” in each case. The Potency result in [17] and in [18] was “inactive” throughout.
For the molecule `N#C/C(=C1/SCC(c2ccccc2Cl)S1)n1ccnc1` (stereo not given), the Potency result in assay [1], in assay [19], in assay [4], in assay [5], in assay [7] and in [8] was “inactive” in each case. Also, the Potency entry in assay [9], in [10], in [12], in [14], in assay [17] and in [18] was “inactive” in each case.
